From PubChem BioAssay
Most compounds without a hit are left out; they make up all but 12% or so of the library.
Sfp inh: Sfp phosphopantetheinyl transferase inhibition. Biochemical Sfp PPTase activity, qHTS. Potency, µM, actives largely listed as inhibitors. Q9F4F7. 310,000 compounds, 3.5% hits;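 further: the enzyme is Sfp with the accession as filed and its product quenches rhodamine fluorescence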
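Compounds were incubated with enzyme (final 15 nM) for 15 min at room temperature before substrate addition started the reaction. Fluorescence at 525 nm excitation, 598 nm emission was recorded immediately and after 30 minutes.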
BAZ2B block: inhibitors of human BAZ2B bromodomain; Q9UIF8; AlphaScreen BAZ2B-H3K14Ac peptide displacement; Potency, µM (titrated, usually from 114 µM), hits mostly inhibitors; 360,000 compounds, 4.4% hits; further: nearly all actives have a fitted effect of over 60% in size
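Compounds, titrated to a top concentration of 110 uM, were incubated 30 min at room temperature with preformed BAZ2B/acetyl-K14 H3 peptide complex (50 nM each). Proximity signal was measured by AlphaScreen after 20 min with beads.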
G9a inh: G9a (human) methyltransferase inhibition | AID 504332 | Potency, µM (doses to about 102 µM), hits mostly inhibitors | G9a H3K9 monomethylation, AlphaScreen, 2 h | 350,000 compounds, 8.8% hits; further: nearly all actives have a fitted effect of over 75% in size
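Quantitative HTS format: methyltransferase activity on a biotin-tagged H3K9 peptide is measured by AlphaScreen, using a rabbit anti-monomethyl-H3K9 antibody with streptavidin donor and anti-IgG acceptor beads. Final levels are 20 nM enzyme, 500 nM peptide, 20 uM SAM; 2 h RT.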
PLK1 PBD inh: inhibitors of human PLK1 polo-box domain binding; P53350; Plk1 PBD binding of FITC phosphopeptide, fluorescence polarization; Potency, µM, actives largely listed as inhibitors; 360,000 compounds, 2.8% hits; AID 720504; further: series mostly up to about 57 µM; nearly all actives have a fitted effect of over 65% in size
Target sequence (P53350 whole entry, looked up, the tested form may be a part): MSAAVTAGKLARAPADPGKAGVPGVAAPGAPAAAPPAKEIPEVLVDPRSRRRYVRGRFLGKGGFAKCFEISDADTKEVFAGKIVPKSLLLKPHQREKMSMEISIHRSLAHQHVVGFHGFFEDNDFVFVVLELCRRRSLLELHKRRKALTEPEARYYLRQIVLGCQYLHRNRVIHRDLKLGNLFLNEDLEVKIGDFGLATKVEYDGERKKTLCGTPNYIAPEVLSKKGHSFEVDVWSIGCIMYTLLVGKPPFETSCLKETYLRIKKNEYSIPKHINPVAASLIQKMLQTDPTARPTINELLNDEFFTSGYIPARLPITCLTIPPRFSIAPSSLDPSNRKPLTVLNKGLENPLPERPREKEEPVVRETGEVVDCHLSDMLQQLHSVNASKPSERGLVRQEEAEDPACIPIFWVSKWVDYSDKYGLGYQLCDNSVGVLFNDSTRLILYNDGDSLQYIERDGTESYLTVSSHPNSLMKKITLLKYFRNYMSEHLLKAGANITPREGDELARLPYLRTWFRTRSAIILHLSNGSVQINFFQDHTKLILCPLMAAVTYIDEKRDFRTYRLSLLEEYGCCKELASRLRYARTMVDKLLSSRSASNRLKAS
HP1b chromo inh: HP1-beta chromodomain-methylated histone interaction inhibition | 390,000 compounds, 0.56% hits | AID 540317 | AlphaScreen HP1-beta / biotin-H3K9me3 peptide binding | Potency, µM (highest dose often 114 µM), usual class: inhibitors | P83916; further: nearly all actives have a fitted effect of over 70% in size
Target sequence (P83916 whole entry, looked up): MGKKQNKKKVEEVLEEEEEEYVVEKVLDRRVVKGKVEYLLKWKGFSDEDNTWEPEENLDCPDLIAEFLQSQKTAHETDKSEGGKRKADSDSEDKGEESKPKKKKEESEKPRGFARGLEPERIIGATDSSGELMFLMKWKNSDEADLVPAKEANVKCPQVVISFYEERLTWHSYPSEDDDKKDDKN
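AlphaScreen: HP1-beta (50 nM) preformed 30 min with biotin-H3(1-18)K9me3 peptide (50 nM) in PBS pH 7.4, 0.01% Tween-20. Compound added for 30 min at RT, then streptavidin donor/nickel chelate acceptor beads (10 ug/mL) for 30 min.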
JMJD2A Tudor inh: JMJD2A Tudor domain (human) inhibition. O75164. AlphaScreen JMJD2A-Tudor / H3K4me3 peptide binding. Potency, µM (highest dose often 114 µM), usual class: inhibitors. 390,000 compounds, 4.4% hits. AID 504339; further: nearly all actives have a fitted effect of over 50% in size
TbPYK confirm: Trypanosoma brucei pyruvate kinase inhibition, cherry-pick confirmation; shares compounds with PLK1 PBD inh; 890 compounds, 67% hits; Potency, µM (highest dose often 76.9 µM), hits mostly inhibitors; recombinant TbPYK, Kinase-Glo ATP luminescence; further: nearly all actives have a fitted effect of over 70% in size
TbPYK orthogonal: orthogonal confirmation of Trypanosoma brucei pyruvate kinase inhibitors; shares compounds with PLK1 PBD inh; recombinant TbPYK, ADP-Glo luminescence, 60 min; Potency, µM (titrated, usually from 76.9 µM), hits mostly inhibitors; 890 compounds, 62% hits; further: nearly all actives have a fitted effect of over 75% in size
Large screens that a line does not name were inactive (follow-up assays come after a bar, where shown). The call rests on the fitted dose curve; in most records, active means well fitted curve in the direction sought with a large enough effect; inconclusive means small, poorly fitted or top-dose-only effect, or another doubt; inactive means no such curve, though single readings can be large; an effect the other way counts as inactive or inconclusive.

Cc1ccc(CN(C)C(=O)c2ccccc2Oc2ccccc2)o1	Sfp inh 14.1µM, G9a inh inconclusive, JMJD2A Tudor inh inconclusive | TbPYK confirm 20µM | TbPYK orthogonal 25.1µM
O=C(CSc1nnc(-c2ccc(O)cc2)n1Cc1ccco1)c1cccs1	Sfp inh inconclusive, G9a inh inconclusive
CC(C)(C)c1ccc(C(=O)Nc2ccccc2C(=O)OCc2cc(=O)n3ccsc3n2)cc1	none (no result: Sfp inh, PLK1 PBD inh)
COc1ccc2cc(/C=N/O)c(Cl)nc2c1	none
O=c1cc(NCc2ccccc2)[nH]c(=O)[nH]1	none (no result: Sfp inh, BAZ2B block, G9a inh) | TbPYK confirm inconclusive | TbPYK orthogonal inconclusive
CCOC(=O)C1=C(C)N=c2s/c(=C/c3cccc([N+](=O)[O-])c3O)c(=O)n2C1c1cc(OC)c(OC)c(OC)c1 (stereo unspecified)	Sfp inh 56µM, BAZ2B block 7.9µM, G9a inh 2.2µM, PLK1 PBD inh 27µM, HP1b chromo inh 16µM, JMJD2A Tudor inh 14µM | TbPYK confirm 32µM | TbPYK orthogonal inconclusive
Cc1ccc(-c2cc(Cc3cccs3)c(=O)[nH]n2)cc1	none
c1ccc(C(c2ccccc2)N2CC[C@@]3(CCCNC3)C2)cc1	none (no result: BAZ2B block, PLK1 PBD inh, HP1b chromo inh, JMJD2A Tudor inh)
O=c1[nH]c2ccc(Cl)cc2c(-c2ccccc2)c1SC(=S)N1CCCCC1	Sfp inh 14µM, BAZ2B block inconclusive, G9a inh 11µM, PLK1 PBD inh 12µM, HP1b chromo inh inconclusive, JMJD2A Tudor inh inconclusive | TbPYK confirm 5.6µM | TbPYK orthogonal 7.9µM
NC(=O)c1sc2nc(N3CCOCC3)c3c(c2c1N)CCCC3	Sfp inh 44.7µM, BAZ2B block inconclusive, G9a inh 70.8µM, PLK1 PBD inh 26.7µM, JMJD2A Tudor inh inconclusive | TbPYK confirm 11.2µM | TbPYK orthogonal 10µM
O=C(c1ccc2ccccc2n1)N1CCN(c2ccccc2)CC1	none
COc1ccc(Cn2nnnc2C(CC(C)C)N2CCC(C(N)=O)CC2)cc1 (stereo unspecified)	none (no result: G9a inh)
Cc1ccc(Cl)c(OC(=O)C2CSC3(C)CCC(=O)N23)c1 (stereo unspecified)	none (no result: Sfp inh)
CN1CCN(C(=O)c2cccc(-c3ccc4nncn4c3)c2)CC1	none (no result: Sfp inh, BAZ2B block, G9a inh, HP1b chromo inh, JMJD2A Tudor inh)
O=c1cc(O)n(-c2ccccc2)c(=S)[nH]1	Sfp inh 35µM, G9a inh 18µM, PLK1 PBD inh 3.4µM | TbPYK confirm inconclusive | TbPYK orthogonal inactive
COc1cc(/C=C/c2sc3ccccc3[n+]2CCCS(=O)(=O)[O-])ccc1O	Sfp inh 6.3µM, BAZ2B block 45µM, G9a inh 11µM, HP1b chromo inh 32µM | TbPYK confirm 16µM | TbPYK orthogonal inactive
CCC(CC)C(C(=O)NCc1ccccc1)N(C)Cc1ccc(Cl)c(Cl)c1 (stereo unspecified)	none (no result: Sfp inh, BAZ2B block, G9a inh, HP1b chromo inh, JMJD2A Tudor inh)
CSc1ccccc1OCc1cc(C(=O)N(C)Cc2ccc(C)o2)no1	Sfp inh 20µM, G9a inh 50.1µM | TbPYK confirm inconclusive | TbPYK orthogonal inconclusive
O=C1C=CC(=O)N1c1cccc(-c2ccccc2)c1	Sfp inh 1.8µM, G9a inh 1µM, PLK1 PBD inh 2.7µM, HP1b chromo inh 32µM, JMJD2A Tudor inh 50µM | TbPYK confirm 4µM | TbPYK orthogonal 7.9µM
CC1(C)CC(=O)C(C(C2=C(O)CC(C)(C)CC2=O)c2ccco2)C(=O)C1 (stereo unspecified)	Sfp inh inconclusive, G9a inh 35µM, PLK1 PBD inh 5.3µM | TbPYK confirm 13µM | TbPYK orthogonal inconclusive
CN(C)c1ccc(C(c2ccc(N(C)C)cc2)C(O)c2ccccc2)cc1 (stereo unspecified)	HP1b chromo inh inconclusive, JMJD2A Tudor inh 22.4µM (no result: Sfp inh, BAZ2B block, G9a inh) | TbPYK confirm 2.82µM | TbPYK orthogonal inconclusive
CCCCN(CCCC)C(=O)c1sc2nc(N3CCOCC3)c3c(c2c1N)CCCC3	Sfp inh 11.2µM, G9a inh 44.7µM, PLK1 PBD inh 29.9µM | TbPYK confirm 1.58µM | TbPYK orthogonal 3.16µM
CC(C)(C)c1ccc(S(=O)(=O)N2CCN(CC(=O)NC(=O)NC3CCCCC3)CC2)cc1	none (no result: Sfp inh)
CCCS(=O)(=O)NC(=O)C1(C)CCN(C(=O)c2cncc(Br)c2)C1 (stereo unspecified)	none (no result: Sfp inh, BAZ2B block, G9a inh, HP1b chromo inh, JMJD2A Tudor inh)
CCn1c(C)cc(C(=O)COC(=O)c2ccccc2[N+](=O)[O-])c1C	HP1b chromo inh inconclusive, JMJD2A Tudor inh 45µM (no result: Sfp inh, BAZ2B block, G9a inh) | TbPYK confirm inconclusive | TbPYK orthogonal inactive
COCCn1c(SCCN2CCOCC2)nc2c1c(=O)[nH]c(=O)n2C	Sfp inh 12.6µM, G9a inh 11.2µM, PLK1 PBD inh 11.9µM | TbPYK confirm 10µM | TbPYK orthogonal 14.1µM
CCOC(=O)N1CCc2c(sc3c2C(=O)NC(c2cc(OC)c(OC)c(OC)c2)N3)C1 (stereo unspecified)	BAZ2B block inconclusive, G9a inh inconclusive, JMJD2A Tudor inh inconclusive (no result: Sfp inh, PLK1 PBD inh)
Cc1nc2sc(C(=O)O)c(N)c2c2c1COC(C)(C)C2	Sfp inh 40µM, G9a inh 3.2µM, PLK1 PBD inh inconclusive, JMJD2A Tudor inh 14µM | TbPYK confirm inconclusive | TbPYK orthogonal 18µM
COc1cc(C2C(C(=O)Nc3ccccc3)=C(C)Nc3nnnn32)cc(OC)c1OC (stereo unspecified)	none (no result: Sfp inh, PLK1 PBD inh)
COCCN(Cc1cc2cccc(C)c2n2nnnc12)C(=O)C(F)(F)F	none | TbPYK confirm inactive | TbPYK orthogonal inactive
COc1ccc2c(CN3CCN(c4ccccc4OC)CC3)cc(=O)oc2c1	none (no result: Sfp inh, BAZ2B block, G9a inh, HP1b chromo inh, JMJD2A Tudor inh)
CC(=O)c1cccc(OCc2cc(C(=O)N(C)Cc3ccc(C)o3)no2)c1	Sfp inh 25.1µM, HP1b chromo inh inconclusive, JMJD2A Tudor inh 79.4µM (no result: G9a inh) | TbPYK confirm 14.1µM | TbPYK orthogonal 35.5µM
CCOC(=O)CN=C1CC(C)(C)CC2=C1Sc1ncnc(N(C)C)c1N2	Sfp inh 10µM, BAZ2B block inconclusive, G9a inh 4.5µM, JMJD2A Tudor inh inconclusive | TbPYK confirm 20µM | TbPYK orthogonal 14µM
O=C(O)/C=C/C(=O)NNC(=O)c1cc(-c2ccccc2)n[nH]1	G9a inh 20µM, PLK1 PBD inh 30µM, HP1b chromo inh 25µM, JMJD2A Tudor inh inconclusive | TbPYK confirm inconclusive | TbPYK orthogonal inconclusive
Cc1c(C)c2ccc(OCC(=O)NCCN3CCOCC3)cc2oc1=O	none
COc1ccc2c(C)cc(N3CCN(Cc4ccccc4)CC3)nc2c1	none
O=C(CSc1cc([N+](=O)[O-])cc(S(=O)(=O)Cc2ccccc2)c1)NC1CC1	Sfp inh inconclusive, G9a inh inconclusive, PLK1 PBD inh inconclusive | TbPYK confirm inconclusive | TbPYK orthogonal 25µM
